According to PubChem BioAssay (NCI):
This is part of a sample that, as a whole, favours compounds with a hit. Of some 79,000 tested, about 15% had one in any assay. Cut-off read from the data, not from the text of the source: active = growth inhibition above about 70%; inactive = the rest.

Experiments:
[1] = NCI Yeast Anticancer Drug Screen. Data for the rad50 strain (AID 155);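 note: 0% = growth of vehicle-only cultures of the same strain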; details: S. cerevisiae rad50 strain growth inhibition; at 50.0 µM; hits give high values
How it was run: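 Yeast carrying a defined DNA repair defect were exposed to test compounds, and growth was compared with vehicle-treated controls to give percent inhibition.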

[2] = NCI Yeast Anticancer Drug Screen. Data for the mec2-1 strain (AID 157); details: S. cerevisiae mec2-1 strain, at 50.0 µM, hits give high values
How it was run: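 Compounds were applied to mec2-1 yeast cells. Their growth was then compared with that of vehicle-treated cultures to give growth inhibition.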

[3] = NCI Yeast Anticancer Drug Screen. Data for the sgs1 mgt1 strain (AID 161);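 note: 0% = growth of cultures given vehicle only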; details: S. cerevisiae sgs1 mgt1 strain, at 50.0 µM, hits give high values
How it was run: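 Compounds are added to genetically altered yeast, and growth is compared with cultures given vehicle alone to give percent inhibition.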

[4] = NCI Yeast Anticancer Drug Screen. Data for the cln2 rad14 strain (AID 165);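 note: 0% = growth equal to vehicle treated cultures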; details: S. cerevisiae cln2 rad14 strain, at 50.0 µM, hits give high values
How it was run: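 Strain: cln2 rad14 yeast, altered in cell cycle control and DNA damage repair. Read-out: growth inhibition vs vehicle.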

[5] = NCI Yeast Anticancer Drug Screen. Data for the bub3 strain (AID 167); details: S. cerevisiae bub3 mutant strain, at 50.0 µM, hits give high values
How it was run: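 Compounds were applied to a genetically altered yeast strain carrying a cell-cycle control defect. Growth inhibition was scored against vehicle-treated controls.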

[6] = NCI Yeast Anticancer Drug Screen. Data for the mlh1 rad18 strain (AID 175); details: S. cerevisiae mlh1 rad18 strain growth inhibition; at 50.0 µM; hits give high values
How it was run: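 A repair-deficient yeast strain is exposed to test compound, and growth is scored relative to vehicle-treated controls.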

Measured: growth inhibition

O=C(O)/C=C/c1ccc(Oc2ccccc2C(=O)O)o1
inactive: [1] -3.45% | [2] -7.15% | [3] 5.05% | [4] 2.3% | [5] -1.2% | [6] -2.25%

CN(C)c1ccc2c(c1)c1cc(N(C)C)ccc1n2Cc1ccccc1
inactive: [1] -2.05% | [2] -19.6% | [3] 12.2% | [4] -30.4% | [5] 1.95% | [6] -10.2%

C=C1C(=O)OC2/C=C(\C)C(OC(C)=O)C3OC3C(C)(O)CC(OC(=O)/C(C)=C/C)C12 (stereo unspecified)
inactive: [1] 3.35% | [2] 2.2% | [3] -15.4% | [4] -5.2% | [5] -29.7% | [6] -13.1%

CC1CCCC(C(O)CC2CC(=O)NC(=O)C2)C1O (stereo unspecified)
inactive: [1] 17.4% | [2] -3.65% | [3] 3.5% | [4] -29.8% | [5] 1.7% | [6] 4.45%

Cc1cc(C)cc(C(=O)OC2CCCC2)c1
inactive: [1] 1.2% | [2] 0.35% | [3] -3.85% | [4] 4.5% | [5] -5.2% | [6] 22.9%

Nc1ncnc(N)c1NC(=O)CCCCc1ccccc1
inactive: [1] 4.25% | [2] -12.2% | [3] -13.2% | [4] 4.8% | [5] 1.4% | [6] -5.9%

COC(=O)c1nnn(-c2ccccc2C(C)C)c1C(=O)c1ccccc1
inactive: [1] 7% | [2] -8.85% | [3] -0.9% | [4] -5.75% | [5] -21.4% | [6] 24.5%

CC(C)NC(=O)Nc1cccc(Cl)c1
inactive: [1] 0.75% | [2] 7.2% | [3] 17.7% | [4] -18.8% | [5] -23.2% | [6] -1%

CCOC(=O)C1(C)CCCc2sc(N)c(C#N)c21 (stereo unspecified)
inactive: [1] -42.4% | [2] -7.55% | [3] -11.1% | [4] -6.45% | [5] -14.2% | [6] 5.45%

Brc1ccc2oc3ccccc3c2c1
inactive: [1] 24.4% | [2] -2.45% | [3] 18.4% | [4] -5.5% | [5] 6.75% | [6] 24.8%

CCCCn1c(-c2ccccc2)cs/c1=N\N=C1C=C(C(C)(C)C)C(=O)C(C(C)(C)C)=C1
inactive: [1] 12.2% | [2] -13.9% | [3] 0.05% | [4] -35.2% | [5] -16.9% | [6] 16.9%

COc1ccc(OC)c(C(c2cc(OC)ccc2OC)C(Cl)(Cl)Cl)c1
inactive: [1] 0.45% | [2] -13.2% | [3] -5.3% | [4] -6.45% | [5] -6% | [6] 14.6%

O=c1nc(NO)cnn1C1OC(CO)C(O)C1O (stereo unspecified)
inactive: [1] 13.7% | [2] -0.2% | [3] 16.4% | [4] -26.4% | [5] -11.8% | [6] 11.7%

Cc1ccc(S(=O)(=O)NCCN)cc1
inactive: [1] 9.45% | [2] 11.2% | [3] 24.2% | [4] -19.5% | [5] -6.4% | [6] -3.3%

CCOc1ccc(NC(=O)C(C)O)cc1 (stereo unspecified)
inactive: [1] -29.9% | [2] -14.4% | [3] -20.2% | [4] 6.1% | [5] -3.65% | [6] -14.3%

O=C(CC(c1ccccc1)C1CCCN(c2ccccc2)S1(=O)=O)c1ccccc1 (stereo unspecified)
inactive: [1] 26.6% | [2] 1.2% | [3] 11.1% | [4] 16.9% | [5] -3.05% | [6] 23.1%

NNC(=O)c1ccccc1O
inactive: [1] 36% | [2] 14.4% | [3] 15.5% | [4] -12.3% | [5] 13.4% | [6] 62%

Clc1cccc(CC(Br)Br)c1
inactive: [1] 14.8% | [2] 4.45% | [3] 6.75% | [4] 23% | [5] -4.65% | [6] 14.5%

CCOC(CNCc1ccncc1)OCC
inactive: [1] -19.8% | [2] -20.3% | [3] -26.8% | [4] 4.9% | [5] -31% | [6] -10.9%

COC1(OC)CC2C(=O)N(Cc3ccccc3)C1C(S(=O)(=O)c1ccccc1)C2C(C)S(=O)(=O)c1ccccc1 (stereo unspecified)
inactive: [1] 14.1% | [2] -0.55% | [3] -24% | [4] -35% | [5] -26.7% | [6] 5%

C=CS(=O)(=O)c1ccc(Nc2cc(S(=O)(=O)O)c(N)c3c2C(=O)c2ccccc2C3=O)cc1
inactive: [1] -20.2% | [2] -30.9% | [3] -4.1% | [4] 2.9% | [5] -19.3% | [6] -36.1%
